The source of these data is PubChem BioAssay AID1845227 (National Center for Advancing Translational Sciences (NCATS), 2023).

Results filed as inconclusive are left out. Entries that show only a call come without a potency. Values without a mark were called inactive. The source made the active and inactive calls. Calls come from the whole dose curve; as a rule, active = well fitted inhibition curve with a large enough effect; inconclusive = small, poorly fitted or top-dose-only effect; inactive = no such curve, though single readings can be large or run the other way.
Potency is the fitted concentration of half-maximal effect.

In the assay the target is Luciferin 4-monooxygenase (Photinus pyralis) (UniProt P08659). The experiment in a line: Confirmatory firefly luciferase (FLuc) qHTS assay for identification of artifact compounds. The conditions noted are these: purified FLuc enzyme, luminescence, 5 min; series mostly up to 38.9 µM. The method in brief: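 Compounds were preincubated 15 min at room temperature with 10 uM D-luciferin and 10 uM ATP in Tris acetate pH 7.6. 10 nM Photinus pyralis luciferase was then added, and luminescence was read after 5 min.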
Consider `NCCCNCCCCNCCCNC(=O)CCc1ccc(O)cc1`, for which the activity change, negative = inhibition is 2.14% [at 7.25 µM].

On to `O=C=Nc1ccc(Cc2ccc(N=C=O)cc2)cc1`, for which the Potency result was “inactive”.

In the case of `O=C(Nc1nnc(-c2ccccc2)s1)c1ccc(S(=O)(=O)N2CCCC2)cc1`, the Potency entry was “inactive”.

As for `CC(C)(C)OC(=O)N1CCN(c2ccc(NCc3ccc(-c4ccc(C#N)cc4)nc3)cc2)CC1`, the Potency entry is “inactive”.

`COc1ccc(C(=O)Nc2noc3ccccc23)cc1`: the Potency was 0.864 µM (active).

As to `O=C(Cc1ccccc1)Nc1ccc2oc(-c3cccnc3)nc2c1`, the Potency entry was “inactive”.

Take `Cc1cc(Cl)ccc1NC(=O)c1cc2ccccn2n1`: the Potency was 8.64 µM (active).

Consider `CCOC(=O)c1c(C)[nH]c(C)c1S(=O)(=O)N1CCC(C(=O)N2CCN(c3ccccc3)CC2)CC1`, for which the Potency result is “inactive”.

In the case of `COc1ccc(C2C(C(=O)Nc3ccccc3)=C(C)Nc3c(C(=O)Nc4ccccc4)cnn32)cc1` (stereo not drawn), the Potency result was “inactive”.

For the compound `O=C1C(c2ccc(F)cc2)N(CCc2ccc(Cl)cc2)C(=O)CN1C1CCCCC1` (stereo not drawn), the Potency entry is “inactive”.

Consider `Cc1cn(C)c(CC(=O)N2CCN(c3ccccc3F)CC2)c1C(=O)O`, for which the Potency entry was “inactive”.

As for `COC(=O)c1scc(-c2ccc(C)cc2)c1S(=O)(=O)N1CCN(c2ccc(C(C)=O)cc2)CC1`, the Potency result was “inactive”.

For `Cc1c(CCNC(=O)Cc2ccc(F)cc2)sc2nc(-c3ccc(F)cc3)nn12`, the Potency result is “inactive”.

As for `Nc1ccc(F)cc1F`, the Potency entry was “inactive”.

Take `CC(C)Nc1ccc(-c2nc(-c3ccccn3)no2)cc1[N+](=O)[O-]`: the Potency was 3.44 µM (active).

Take `COc1ccc(-c2cc(C(=O)Nc3cc(C(F)(F)F)ccc3Cl)no2)cc1`: the Potency entry was “inactive”.

For `CC1CCN(c2nc3ccccc3nc2SCC(=O)Nc2ccccc2C(C)C)CC1`, the Potency entry was “inactive”.

In the case of `Cc1ccc(-c2nc3scc(CCNS(=O)(=O)c4ccc(F)c(C)c4)n3n2)cc1`, the Potency entry was “inactive”.

For `Cc1ccc(NC(=O)CSc2ccc(-c3cccs3)nn2)cc1Cl`, the Potency entry is “inactive”.

On to `CCc1ccccc1NC(=O)c1nc(-c2ccncc2)no1`, for which the Potency entry was “inactive”.

As for `COc1ccc(-c2noc(N3CCC(C(=O)N4CCN(c5cccc(C)c5C)CC4)CC3)n2)cc1`, the Potency result is “inactive”.

Regarding `COc1ccc(-c2ccc(=O)n(CC(=O)Nc3ccc(OC)c(OC)c3)n2)cc1`, the Potency result is “inactive”.

Consider `COc1cc(C2C(C(=O)Nc3ccc(Cl)cc3)=C(C)Nc3nc(SC)nn32)cc(OC)c1OC` (stereo not drawn), for which the Potency result is “inactive”.

Regarding `CCC(Sc1ncc(S(=O)(=O)c2ccc(Cl)cc2)c(=O)[nH]1)C(=O)Nc1ccc(OC)cc1` (stereo not drawn), the Potency result was “inactive”.

Consider `O=C(O)CCCC/C=C\C[C@@H](O)/C=C/C=C/C=C\[C@@H](O)CCCC(=O)O`, for which the activity change, negative = inhibition was -5.27% [at 0.322 µM].

Regarding `CCOc1ccc(N=C(C)Nc2ccc(OCC)cc2)cc1`, the Potency result is “inactive”.

In the case of `COc1ccc(N2CC(NC(=O)COc3ccccc3)CC2=O)cc1OC` (stereo not drawn), the Potency entry was “inactive”.

Consider `CC(C)=CCC/C(C)=C/C=O`, for which the Potency result was “inactive”.

Regarding `Cc1cccc(C(=O)Nc2ccc(-c3nc4ncccc4o3)cc2C)c1`, the Potency result was “inactive”.

As to `O=C(Nc1ccccc1-c1nc2ccccc2s1)c1cc(Cl)cc(Cl)c1`, the Potency entry was “inactive”.

In the case of `CNc1oc(-c2ccc3cnccc3c2)nc1C#N`, the Potency result was “inactive”.

As to `Cc1nnc(NC(=O)c2nc(S(=O)(=O)Cc3ccccc3)ncc2Cl)s1`, the Potency result is “inactive”.

As for `CCCNC(=O)c1ccccc1NC(=O)c1nsc2ccccc12`, the Potency result is “inactive”.
